PubChem BioAssay AID1456 (Vanderbilt High Throughput Screening Facility, 2008)
About 4,100 (2.2%) of roughly 190,000 compounds were called active.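 The calls were made as follows: active = thallium flux slope and its plate-corrected score both differing from the plate sample mean at a set confidence after two filtering rounds, in either direction; inactive = the rest.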 The sample as a whole holds a higher share of actives than the screen did.

Biological target: Solute carrier family 12 member 5 (Homo sapiens) (UniProt Q9H2X9)
Sequence (Q9H2X9 whole entry, looked up): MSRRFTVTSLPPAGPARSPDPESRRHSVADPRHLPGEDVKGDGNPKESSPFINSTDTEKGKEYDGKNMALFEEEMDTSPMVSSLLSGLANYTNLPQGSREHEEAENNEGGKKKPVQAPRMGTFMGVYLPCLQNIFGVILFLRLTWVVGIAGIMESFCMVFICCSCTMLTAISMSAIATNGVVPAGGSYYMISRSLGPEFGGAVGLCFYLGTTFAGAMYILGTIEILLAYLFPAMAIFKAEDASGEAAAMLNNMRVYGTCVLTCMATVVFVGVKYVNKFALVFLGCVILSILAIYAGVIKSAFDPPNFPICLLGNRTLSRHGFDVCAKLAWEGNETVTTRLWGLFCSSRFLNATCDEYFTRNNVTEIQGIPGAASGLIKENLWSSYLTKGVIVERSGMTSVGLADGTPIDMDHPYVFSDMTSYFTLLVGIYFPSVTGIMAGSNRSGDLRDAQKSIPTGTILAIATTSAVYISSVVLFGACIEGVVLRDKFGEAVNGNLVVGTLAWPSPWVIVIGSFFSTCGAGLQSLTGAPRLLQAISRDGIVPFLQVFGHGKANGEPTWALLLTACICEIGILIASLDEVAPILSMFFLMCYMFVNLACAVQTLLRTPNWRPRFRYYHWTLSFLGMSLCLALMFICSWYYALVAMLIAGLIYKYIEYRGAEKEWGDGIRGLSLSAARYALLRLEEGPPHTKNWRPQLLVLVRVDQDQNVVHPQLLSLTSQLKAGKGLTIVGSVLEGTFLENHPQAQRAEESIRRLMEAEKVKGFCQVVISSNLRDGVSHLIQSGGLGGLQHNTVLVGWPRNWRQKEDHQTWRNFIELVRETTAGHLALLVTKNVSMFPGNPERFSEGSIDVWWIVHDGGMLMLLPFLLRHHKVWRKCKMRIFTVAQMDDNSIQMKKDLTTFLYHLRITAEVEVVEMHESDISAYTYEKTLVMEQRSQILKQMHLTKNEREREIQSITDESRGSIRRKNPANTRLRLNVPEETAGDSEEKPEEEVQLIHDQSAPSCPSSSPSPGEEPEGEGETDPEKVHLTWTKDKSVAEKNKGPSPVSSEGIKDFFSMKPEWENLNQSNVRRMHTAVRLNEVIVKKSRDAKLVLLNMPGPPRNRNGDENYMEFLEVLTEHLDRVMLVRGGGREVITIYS
Assay: KCC2 cotransporter modulators, thallium flux, primary screen, cell-based, HEK293 KCC2, FluoZin-2 fluorescence, MLSMR (AID 1456);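 also: slope of fluorescence scaled to starting intensity during 10 to 20 s after thallium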
Conditions: KCC2 cells, thallium flux FluoZin-2 fluorescence; at 10 µM

B-score of Tl+ flux slope (higher = more flux/activation; lower = inhibition), active:
O=S(=O)(c1cccc(S(=O)(=O)N2CCC(n3nnc4ccccc43)CC2)c1)N1CCCCC1 -6.25
O=C(O)CS/C(=C\c1ccc(F)cc1)c1nc2ccccc2s1 -7.14
CC1CC(C)(C)n2c(O)c(N=NC(N)=S)c3cccc1c32 (stereo not drawn) 24.8
COc1ccc2[nH]c(=S)cc(C)c2c1 13.9
CN(C)CCn1c(=S)[nH]c2ccc(Cl)cc2c1=O 4.34
CC(C)n1cnc2c(Nc3cccc(Cl)c3)nc(N(CCO)CCCO)nc21 -2.56
C=CCn1c(=S)[nH]c2scc(-c3ccco3)c2c1=O 111
O=C(NC(=S)N1CCc2ccccc21)c1ccco1 23.3
COc1ccc(CNC(=O)CCn2cccc2)cc1 7.58
CCOC(=O)C1Sc2[nH]c(=O)sc2C(c2ccc(Cl)cc2)C1C(=O)OCC (stereo not drawn) -3.93
Cc1cccc(C)c1NC1=NC(=S)N(c2ccc(N(C)C)cc2)C1(C)C 4.28
Cc1csc(NC(=S)Nc2cccc(Cl)c2)n1 63.6
O=C(Nc1ccc2oc(-c3ccccc3F)nc2c1)c1ccco1 -4.45
Cc1ccc(OCc2n[nH]c(=S)n2-c2ccc(C)cc2)cc1 13.5
CC(C)n1c(O)c(N=Nc2ccccn2)c2ccccc21 5.67
COc1cccc(NC(=O)C(Sc2nc3ccccc3c(=O)n2CC(C)C)c2ccccc2)c1 (stereo not drawn) 7.69
CSc1ncnc2sc(C)c(C)c12 8.38
O=C(N/N=C/c1ccc(Br)o1)c1cncc(Br)c1 7.4
COc1ccc(C(=O)NN(C)c2nc(-c3ccccc3)cc(C)c2S(C)(=O)=O)cc1 -2.92
CCN(CC)S(=O)(=O)c1cccc(-c2n[nH]c(=S)n2/N=C/c2ccc(C(=O)OC)cc2)c1 2.87
O=C(CSCc1ccccc1)N1CCc2ccccc21 -2.43

B-score of Tl+ flux slope (higher = more flux/activation; lower = inhibition), inactive:
O=C(O)c1cccnc1Sc1ncnc2sc3c(c12)CCC3 2.47
Cc1cc(-c2csc(N)n2)c(C)n1Cc1ccccc1 1.01
Cc1n[nH]c(=S)n1/N=C/c1ccc(Br)o1 -0.354
CCc1ccc(-n2c(SCc3cc(=O)n4cc(Br)ccc4n3)nc3[nH]ncc3c2=O)cc1 -1.01
O=C(O)CCSc1nnc(-c2ccccc2)n1-c1ccccc1 0.407
CCNC(=S)NNC(=O)Cc1ccccc1 0.737
CCCNc1c(N)c(=O)c1=O 0.441
O=C(Nc1cccc(Cl)c1)Nc1nnc(-c2ccccc2)o1 3.17
O=C(Nc1ccncc1)c1cc2ccccc2o1 2.22
COCCNC(=S)N1CCN(C)CC1 1.24
COc1cc(CN2CCN(Cc3ccc(C)cc3)CC2)c([N+](=O)[O-])cc1OC -0.767
CCCc1nc2sc3c(c2c(=O)n1NC(=O)CCCl)CCCC3 -1.28
Cc1ccc(Cl)cc1-c1ccc(/C=N/n2cnnc2)o1 0.473
COCCCNC(=O)c1ccc2c(c1)ncn2-c1ccccc1OC -0.0358
Cc1cc2cc(CN(Cc3cccs3)Cc3nnnn3CC3CCCO3)c(=O)[nH]c2cc1C (stereo not drawn) -1.28
COc1cccc(C(=O)n2ccc(-c3cccs3)n2)c1 0.604
CCn1c(SCC(=O)N/N=C/c2ccncc2)nc2ccccc21 -0.7
CCn1cc(C(=O)NCCCN2CCCCCC2)c(=O)c2cc(S(=O)(=O)N3CCc4ccccc4C3)ccc21 0.575
COc1ccc(CCNC(=O)c2ccco2)cc1 0.796
COc1ccc2nc(NC(=O)NC3CCCCC3)sc2c1 -1.35
Nc1nnnn1CC(=O)N/N=C/c1ccc(-c2cccc(Cl)c2)o1 -0.38
COc1cccc(NC(=O)c2ccc(S(=O)(=O)N(C)C)cc2)c1 1.09
CN(C)S(=O)(=O)c1ccc(C(=O)NCC(C)(C)N2CCOCC2)cc1 -0.162
CC(C)c1ccc(NC(=S)NNc2ccc(Cl)c(C(=O)O)c2)cc1 0.393
CC(=O)NCc1ccc(S(=O)(=O)NC2CCN(Cc3ccccc3)CC2)cc1 -1.54
CC(=O)Nc1ccc(/C=C/C(=O)c2ccccc2)cc1 -1.42
COc1cc2nc(Cl)nc(NCCO)c2cc1OC 0.407
CN(C)c1ccc(/C=C/C(=O)c2ccc(O)cc2)cc1[N+](=O)[O-] -1.51
CC(NC(=S)Nc1ccccc1)C(c1cccs1)N1CCOCC1 (stereo not drawn) 0.588
COc1ccc(NS(=O)(=O)c2ccc(N3CCOCC3)c(NC(=O)c3ccccc3Br)c2)cc1 -1.53
Oc1ccc(N=Nc2nccs2)c(O)c1 0.824
Cc1nnsc1C(=O)NCc1c(F)cccc1Cl 0.221
COc1ccc(N2CCC(CNC(=S)Nc3c(C)cccc3C)C2)cc1 (stereo not drawn) -0.00939
CN(C)C(=O)c1nc2ccc(Cl)cn2c1CNCc1cccc(OC(F)(F)F)c1 -0.562
CN(C(=O)CCn1c(=S)oc2ccccc21)C1CCCCC1 0.00441
COc1ccc(OCC(O)CNCCNc2nccc(C(F)(F)F)n2)cc1 (stereo not drawn) 0.542
CC1=CC(C)(C)NC(=S)N1NC(=O)c1ccccc1Cl 1.28
CC1CCN(Cc2nc(-c3ccc(Cl)cc3)no2)CC1 -0.00541
CCOc1ccccc1N1CN(Cc2ccccc2)CNC1=S -0.426
CSc1nc(-c2ccco2)nn1C(=O)c1ccccc1Cl -1.08
CCOC(=O)c1ccc(N=C2SC(C(=O)NC)CC(=O)N2CCc2ccccc2)cc1 (stereo not drawn) 0.234
O=C(CC1SC(=Nc2ccccc2F)N(CCN2CCOCC2)C1=O)Nc1ccc(F)cc1F (stereo not drawn) 0.206
COc1cccc(NC(=O)C(Sc2nnnn2C)c2ccccc2)c1 (stereo not drawn) -0.113
O=C(O)CC1(CC(=O)Nc2cccc(C(F)(F)F)c2)CCCC1 -1.45
COc1cccc(CC(=O)Nc2ccc(-c3csc(C)n3)cc2)c1 -1.35
c1ccc2c(c1)OCCOCCOCCO2 -0.0153
O=C(O)CCCCCCCCCC[n+]1ccccc1 0.183
NC(=O)C1(C(N)=O)OC1c1ccc(Cl)cc1Cl (stereo not drawn) 0.213
COc1ccc(C)cc1S(=O)(=O)NCCc1ccccc1 0.198
Cc1ccc(C)c(NC(=O)C(OC(=O)c2ccc(C)s2)c2ccccc2)c1 (stereo not drawn) 0.676
COc1ccc([N+](=O)[O-])cc1NC(=O)CCc1ccccc1 -1.49
Cc1ccc(N=Nc2c(C)[nH]n(-c3ccccc3)c2=O)cc1 3.14
Cc1cc(C)cc(NS(=O)(=O)c2ccc(F)cc2)c1 -0.00878
O=S(=O)(c1ccc(Cl)cc1)N1CCCN(c2ccc(C(F)(F)F)cn2)CC1 -0.0306
C/C(=N/NC(=O)CC(=O)N/N=C(\C)c1ccc([N+](=O)[O-])cc1)c1ccc([N+](=O)[O-])cc1 -0.738
Cc1ccc(C(O)P(=O)(OC(C)C)c2ccc(N(C)C)cc2)cc1 (stereo not drawn) 0.0994
NC(=S)N/N=C/c1coc2cc(Cl)ccc2c1=O 1.23
CC(=O)c1sc(NC(=O)CCCOc2ccccc2C)nc1C 0.355
O=C(COC(=O)c1ccc(S(=O)(=O)Nc2ccccc2)cc1)NCC1CCCO1 (stereo not drawn) 0.0831
CC1Cc2ccccc2N1S(=O)(=O)c1ccc(Cl)nc1 (stereo not drawn) -1.44
CC(=O)Nc1cccc(C(=O)Nc2nc(C)cs2)c1 -0.0712
CCOC(=O)N/N=C/c1cccnc1 0.0775
O=C(CCc1ccccc1)NNC(=O)c1ccc(Br)cc1 -1.74
Cn1cc(S(=O)(=O)NC(c2ccccc2)c2ccccc2)c(=O)n(C)c1=O 1.52
Fc1ccc(Nc2nnns2)cc1 -0.138
COc1cccc(CNC(=O)CCN2C(=S)NC(C)(C)CC2C)c1 (stereo not drawn) -1.19
O=C(CSc1nc2ccccc2s1)Nc1ccc(C(=O)O)cc1 0.381
COCCCn1c(-c2cccs2)nc2nc3ccccc3nc21 0.0602
CC1C(=O)NC(=O)C1c1ccccc1 (stereo not drawn) 0.0909
O=C(COc1ccccc1)NCc1ccc2c(c1)OCO2 -0.24
CCC(C)N1C(=S)SC(C)(C)C1N(O)C(=O)NC1CCCCC1 (stereo not drawn) 0.793
COc1ccc2c(c1)c1ncn(Cc3ccccn3)c(=O)c1n2C -0.189
CCNC(=S)Nc1ccc(OC(F)(F)F)cc1 -0.759
Cc1ccc(C(=O)N/N=C\c2cc(Br)c(Br)o2)cn1 1.86
COc1ccc(C(=O)/C=C/c2ccc(OC3CSC3)cc2)cc1 0.0132
Cc1nc2ccccc2n1CC(=O)N/N=C/c1cccs1 0.629
Cc1ccc(C)c2c1cc(C)c1nnc(SCC(=O)Nc3cccc(C(=O)O)c3)n12 4.23
